Measurements taken from the supplement of paper PMC11732987, “Enantioselective OTUD7B fragment discovery through chemoproteomics screening and high-throughput optimisation” (Communications Chemistry, 2025).

Columns and labels:
Assay in all cases: log2 ratio of Biotin-Ahx-Ub-VS probe labelling (fragment/DMSO); higher = less target engagement (more negative = stronger competition), active = hit call of the paper (q ≤ 0.05, log2 ratio ≤ -1)
Conditions in all cases: compound concentration: 200 uM; treatment time: 3 h
USP42 = biological target: T1, USP42 (UniProt Q9H9J4)
T1 sequence (whole entry): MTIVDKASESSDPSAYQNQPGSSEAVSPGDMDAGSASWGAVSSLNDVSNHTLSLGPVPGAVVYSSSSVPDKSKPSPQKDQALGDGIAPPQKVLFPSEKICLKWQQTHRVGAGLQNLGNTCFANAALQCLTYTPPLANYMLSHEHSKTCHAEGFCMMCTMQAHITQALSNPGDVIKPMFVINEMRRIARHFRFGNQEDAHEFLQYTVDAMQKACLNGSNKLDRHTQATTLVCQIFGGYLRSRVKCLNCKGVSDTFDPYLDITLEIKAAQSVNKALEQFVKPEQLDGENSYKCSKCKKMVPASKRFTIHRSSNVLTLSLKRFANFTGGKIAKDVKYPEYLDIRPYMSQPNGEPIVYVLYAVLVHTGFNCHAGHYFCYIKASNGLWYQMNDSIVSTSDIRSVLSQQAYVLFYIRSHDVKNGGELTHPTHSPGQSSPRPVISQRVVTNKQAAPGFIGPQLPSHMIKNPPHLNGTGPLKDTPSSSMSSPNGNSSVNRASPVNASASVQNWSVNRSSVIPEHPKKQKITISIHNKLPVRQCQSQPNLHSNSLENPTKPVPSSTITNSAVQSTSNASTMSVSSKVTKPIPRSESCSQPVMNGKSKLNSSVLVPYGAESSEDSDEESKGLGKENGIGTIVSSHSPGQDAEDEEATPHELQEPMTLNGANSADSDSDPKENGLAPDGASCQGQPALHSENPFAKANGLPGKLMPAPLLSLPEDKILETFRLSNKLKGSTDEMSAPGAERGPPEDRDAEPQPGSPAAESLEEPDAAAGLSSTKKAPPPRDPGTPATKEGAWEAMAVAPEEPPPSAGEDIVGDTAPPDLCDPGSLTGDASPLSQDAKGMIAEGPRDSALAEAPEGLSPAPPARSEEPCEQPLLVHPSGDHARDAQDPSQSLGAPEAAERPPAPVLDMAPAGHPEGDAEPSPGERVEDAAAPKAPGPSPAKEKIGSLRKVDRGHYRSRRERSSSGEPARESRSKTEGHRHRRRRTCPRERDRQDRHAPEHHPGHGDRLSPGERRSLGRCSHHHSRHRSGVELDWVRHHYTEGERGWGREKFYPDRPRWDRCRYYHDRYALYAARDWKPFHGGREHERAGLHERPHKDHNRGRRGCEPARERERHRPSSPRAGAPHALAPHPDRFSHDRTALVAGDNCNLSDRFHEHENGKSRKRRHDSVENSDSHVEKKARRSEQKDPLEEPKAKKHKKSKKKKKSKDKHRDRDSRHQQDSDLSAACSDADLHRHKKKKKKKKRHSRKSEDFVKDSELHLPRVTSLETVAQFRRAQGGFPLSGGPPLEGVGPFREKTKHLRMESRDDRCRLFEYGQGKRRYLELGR
How it was run: (§1)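 HEK293T lysate in Tris/CHAPS/IGEPAL buffer with protease inhibitors (495 µg per sample) was given fragment at 200 µM or vehicle for 3 h, in triplicate. It then received Biotin-Ahx-Ub-VS at 0.5 µM final for 1 h. Labelled DUBs were NeutrAvidin-enriched, digested with LysC and trypsin, and run by diaPASEF LC-MS/MS. Values are average log2 fragment/vehicle ratios by unpaired t-test on global-median-normalised Spectronaut quantities of proteins with ≥2 unique peptides.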

USP46 = USP46 (UniProt P62068)
Chain of USP46 (P62068 whole entry): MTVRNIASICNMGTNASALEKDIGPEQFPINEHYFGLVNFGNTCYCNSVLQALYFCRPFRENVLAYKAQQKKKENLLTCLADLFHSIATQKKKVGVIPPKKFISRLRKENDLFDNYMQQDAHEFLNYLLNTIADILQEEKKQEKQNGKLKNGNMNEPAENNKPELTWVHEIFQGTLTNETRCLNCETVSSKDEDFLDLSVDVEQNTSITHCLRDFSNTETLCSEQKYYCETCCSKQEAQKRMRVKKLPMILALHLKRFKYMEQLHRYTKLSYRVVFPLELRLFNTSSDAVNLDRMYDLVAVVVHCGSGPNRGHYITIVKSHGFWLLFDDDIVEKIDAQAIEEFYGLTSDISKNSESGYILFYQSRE
How it was run: as §1

USP47 = biological target: T2, USP47 (UniProt Q96K76)
T2 sequence (whole entry): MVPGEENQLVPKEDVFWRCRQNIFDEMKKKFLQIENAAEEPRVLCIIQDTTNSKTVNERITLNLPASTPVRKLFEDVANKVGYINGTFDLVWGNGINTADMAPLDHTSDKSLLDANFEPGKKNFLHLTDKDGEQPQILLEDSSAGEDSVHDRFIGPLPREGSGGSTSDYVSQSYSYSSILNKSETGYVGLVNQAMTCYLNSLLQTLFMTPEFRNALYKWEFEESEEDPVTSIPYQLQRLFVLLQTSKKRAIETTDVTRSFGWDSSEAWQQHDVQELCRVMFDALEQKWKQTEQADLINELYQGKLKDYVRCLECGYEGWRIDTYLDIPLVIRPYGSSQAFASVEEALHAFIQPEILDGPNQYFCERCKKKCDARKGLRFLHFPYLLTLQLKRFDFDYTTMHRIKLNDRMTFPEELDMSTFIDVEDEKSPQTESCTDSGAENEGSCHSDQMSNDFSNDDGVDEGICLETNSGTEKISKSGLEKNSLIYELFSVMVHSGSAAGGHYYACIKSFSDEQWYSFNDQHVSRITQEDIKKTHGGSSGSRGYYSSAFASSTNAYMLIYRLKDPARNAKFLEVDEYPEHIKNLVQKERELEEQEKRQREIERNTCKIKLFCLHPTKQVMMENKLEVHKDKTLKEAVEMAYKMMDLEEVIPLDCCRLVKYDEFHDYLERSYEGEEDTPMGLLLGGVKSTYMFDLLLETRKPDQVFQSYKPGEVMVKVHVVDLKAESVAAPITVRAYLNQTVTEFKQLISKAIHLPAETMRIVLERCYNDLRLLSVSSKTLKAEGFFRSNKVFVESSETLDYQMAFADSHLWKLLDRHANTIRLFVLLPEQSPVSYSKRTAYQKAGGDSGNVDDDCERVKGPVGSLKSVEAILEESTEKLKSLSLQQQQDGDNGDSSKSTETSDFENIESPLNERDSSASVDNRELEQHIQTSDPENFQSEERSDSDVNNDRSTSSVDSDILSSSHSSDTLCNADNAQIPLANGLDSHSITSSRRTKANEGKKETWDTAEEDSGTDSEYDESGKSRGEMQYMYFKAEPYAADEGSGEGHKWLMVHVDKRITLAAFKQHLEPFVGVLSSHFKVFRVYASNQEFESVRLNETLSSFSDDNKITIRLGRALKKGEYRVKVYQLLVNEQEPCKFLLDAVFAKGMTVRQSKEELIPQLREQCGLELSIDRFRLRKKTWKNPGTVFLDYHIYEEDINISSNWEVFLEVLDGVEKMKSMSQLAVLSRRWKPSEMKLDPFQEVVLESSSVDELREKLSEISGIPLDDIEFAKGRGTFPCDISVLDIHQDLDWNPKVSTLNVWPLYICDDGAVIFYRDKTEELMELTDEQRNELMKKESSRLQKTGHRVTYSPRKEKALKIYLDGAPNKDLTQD
How it was run: as §1

USP48 = biological target: T3, USP48 (UniProt Q86UV5)
T3 sequence (whole entry): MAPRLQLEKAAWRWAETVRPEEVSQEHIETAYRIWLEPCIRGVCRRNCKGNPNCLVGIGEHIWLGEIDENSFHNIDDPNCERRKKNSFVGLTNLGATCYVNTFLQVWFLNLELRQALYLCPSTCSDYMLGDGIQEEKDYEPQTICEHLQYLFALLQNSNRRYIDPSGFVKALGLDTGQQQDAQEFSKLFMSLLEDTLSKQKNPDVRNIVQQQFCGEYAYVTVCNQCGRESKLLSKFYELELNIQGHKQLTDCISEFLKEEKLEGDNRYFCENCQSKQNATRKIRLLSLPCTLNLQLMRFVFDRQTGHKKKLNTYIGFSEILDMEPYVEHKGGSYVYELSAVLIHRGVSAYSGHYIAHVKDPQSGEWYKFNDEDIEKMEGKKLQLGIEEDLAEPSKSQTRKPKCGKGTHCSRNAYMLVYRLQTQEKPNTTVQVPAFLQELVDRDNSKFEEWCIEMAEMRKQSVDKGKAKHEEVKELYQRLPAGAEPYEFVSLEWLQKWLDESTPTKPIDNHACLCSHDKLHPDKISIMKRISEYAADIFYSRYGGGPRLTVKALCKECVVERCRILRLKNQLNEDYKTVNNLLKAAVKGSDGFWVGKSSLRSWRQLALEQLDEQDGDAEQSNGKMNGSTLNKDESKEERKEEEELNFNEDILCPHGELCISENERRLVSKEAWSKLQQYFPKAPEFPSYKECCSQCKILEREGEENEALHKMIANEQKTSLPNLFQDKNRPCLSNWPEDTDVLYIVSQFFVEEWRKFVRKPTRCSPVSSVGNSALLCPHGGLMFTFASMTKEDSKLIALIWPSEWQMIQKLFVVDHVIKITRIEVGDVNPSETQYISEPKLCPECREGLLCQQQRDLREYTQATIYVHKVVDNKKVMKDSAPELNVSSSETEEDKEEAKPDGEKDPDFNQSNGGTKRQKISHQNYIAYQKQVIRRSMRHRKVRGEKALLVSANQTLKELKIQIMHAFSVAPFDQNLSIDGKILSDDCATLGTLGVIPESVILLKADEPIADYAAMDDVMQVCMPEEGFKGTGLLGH
How it was run: as §1

USP5 = biological target: T4, USP5 (UniProt P45974)
T4 sequence (whole entry): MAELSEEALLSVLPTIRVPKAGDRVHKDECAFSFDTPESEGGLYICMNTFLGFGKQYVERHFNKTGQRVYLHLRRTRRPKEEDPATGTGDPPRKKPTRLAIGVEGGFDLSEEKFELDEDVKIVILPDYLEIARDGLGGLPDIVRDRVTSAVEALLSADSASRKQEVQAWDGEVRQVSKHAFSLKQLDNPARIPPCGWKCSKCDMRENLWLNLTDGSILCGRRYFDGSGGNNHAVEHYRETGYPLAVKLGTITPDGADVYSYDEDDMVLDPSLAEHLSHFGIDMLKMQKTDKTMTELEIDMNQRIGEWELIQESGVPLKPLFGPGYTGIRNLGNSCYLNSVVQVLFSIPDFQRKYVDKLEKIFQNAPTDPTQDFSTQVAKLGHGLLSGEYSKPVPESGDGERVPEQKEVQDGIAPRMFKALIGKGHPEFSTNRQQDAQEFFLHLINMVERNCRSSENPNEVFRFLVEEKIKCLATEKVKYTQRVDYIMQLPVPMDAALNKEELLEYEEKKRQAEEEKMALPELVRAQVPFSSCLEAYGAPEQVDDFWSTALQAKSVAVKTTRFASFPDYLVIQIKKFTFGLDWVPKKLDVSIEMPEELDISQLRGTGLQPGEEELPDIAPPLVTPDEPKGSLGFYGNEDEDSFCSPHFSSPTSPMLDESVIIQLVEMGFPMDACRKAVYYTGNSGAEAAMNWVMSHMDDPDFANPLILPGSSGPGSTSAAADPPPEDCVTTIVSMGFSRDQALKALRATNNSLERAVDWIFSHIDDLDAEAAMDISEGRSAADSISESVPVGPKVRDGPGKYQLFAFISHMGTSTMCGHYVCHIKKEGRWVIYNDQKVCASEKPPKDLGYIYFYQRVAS
How it was run: as §1

USP54 = USP54 (UniProt Q70EL1)
Chain of USP54 (Q70EL1 whole entry): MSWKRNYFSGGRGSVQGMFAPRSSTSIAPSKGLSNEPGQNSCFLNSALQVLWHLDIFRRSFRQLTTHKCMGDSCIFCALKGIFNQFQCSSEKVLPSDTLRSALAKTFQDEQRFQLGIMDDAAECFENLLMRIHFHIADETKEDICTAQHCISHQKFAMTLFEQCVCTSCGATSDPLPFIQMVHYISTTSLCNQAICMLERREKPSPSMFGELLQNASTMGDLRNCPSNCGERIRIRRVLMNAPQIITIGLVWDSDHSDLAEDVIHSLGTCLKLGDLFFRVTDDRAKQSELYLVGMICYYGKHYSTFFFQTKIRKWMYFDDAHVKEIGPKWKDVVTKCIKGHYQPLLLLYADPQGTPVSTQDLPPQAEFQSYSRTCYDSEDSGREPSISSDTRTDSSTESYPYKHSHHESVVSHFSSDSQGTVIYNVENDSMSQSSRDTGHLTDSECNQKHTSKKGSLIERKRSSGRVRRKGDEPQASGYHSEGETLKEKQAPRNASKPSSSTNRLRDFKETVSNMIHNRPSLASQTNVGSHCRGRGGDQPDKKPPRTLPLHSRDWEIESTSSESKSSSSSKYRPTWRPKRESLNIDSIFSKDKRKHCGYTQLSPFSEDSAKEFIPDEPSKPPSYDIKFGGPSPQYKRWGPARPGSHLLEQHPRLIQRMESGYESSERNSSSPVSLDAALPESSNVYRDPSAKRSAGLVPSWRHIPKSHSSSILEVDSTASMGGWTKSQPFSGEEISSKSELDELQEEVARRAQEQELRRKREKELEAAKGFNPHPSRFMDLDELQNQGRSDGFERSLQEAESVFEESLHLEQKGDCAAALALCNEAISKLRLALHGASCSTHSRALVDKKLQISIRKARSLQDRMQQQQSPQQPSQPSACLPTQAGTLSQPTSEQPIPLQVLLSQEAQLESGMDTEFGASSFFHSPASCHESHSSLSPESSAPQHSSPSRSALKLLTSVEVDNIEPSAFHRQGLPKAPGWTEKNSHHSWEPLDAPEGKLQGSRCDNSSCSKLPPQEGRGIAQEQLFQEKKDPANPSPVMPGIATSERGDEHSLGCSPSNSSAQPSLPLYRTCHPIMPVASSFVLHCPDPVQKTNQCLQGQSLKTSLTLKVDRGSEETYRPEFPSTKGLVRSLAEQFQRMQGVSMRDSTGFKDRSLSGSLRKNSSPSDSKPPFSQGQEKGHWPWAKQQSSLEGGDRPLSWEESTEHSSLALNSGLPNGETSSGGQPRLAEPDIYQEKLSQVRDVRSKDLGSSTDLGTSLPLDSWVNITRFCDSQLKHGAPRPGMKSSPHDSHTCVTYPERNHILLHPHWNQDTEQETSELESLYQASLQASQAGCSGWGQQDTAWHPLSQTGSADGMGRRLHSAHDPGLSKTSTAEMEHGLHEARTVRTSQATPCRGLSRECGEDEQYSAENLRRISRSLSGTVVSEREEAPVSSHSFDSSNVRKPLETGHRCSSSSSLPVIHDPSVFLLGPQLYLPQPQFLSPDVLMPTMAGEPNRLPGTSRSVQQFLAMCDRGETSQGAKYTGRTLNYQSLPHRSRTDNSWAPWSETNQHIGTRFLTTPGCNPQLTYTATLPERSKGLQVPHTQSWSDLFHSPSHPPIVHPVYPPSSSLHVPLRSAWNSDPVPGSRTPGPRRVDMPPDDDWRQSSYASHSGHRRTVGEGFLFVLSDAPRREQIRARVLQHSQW
How it was run: as §1

USP7 = USP7 (UniProt Q93009)
Chain of USP7 (Q93009 whole entry, looked up): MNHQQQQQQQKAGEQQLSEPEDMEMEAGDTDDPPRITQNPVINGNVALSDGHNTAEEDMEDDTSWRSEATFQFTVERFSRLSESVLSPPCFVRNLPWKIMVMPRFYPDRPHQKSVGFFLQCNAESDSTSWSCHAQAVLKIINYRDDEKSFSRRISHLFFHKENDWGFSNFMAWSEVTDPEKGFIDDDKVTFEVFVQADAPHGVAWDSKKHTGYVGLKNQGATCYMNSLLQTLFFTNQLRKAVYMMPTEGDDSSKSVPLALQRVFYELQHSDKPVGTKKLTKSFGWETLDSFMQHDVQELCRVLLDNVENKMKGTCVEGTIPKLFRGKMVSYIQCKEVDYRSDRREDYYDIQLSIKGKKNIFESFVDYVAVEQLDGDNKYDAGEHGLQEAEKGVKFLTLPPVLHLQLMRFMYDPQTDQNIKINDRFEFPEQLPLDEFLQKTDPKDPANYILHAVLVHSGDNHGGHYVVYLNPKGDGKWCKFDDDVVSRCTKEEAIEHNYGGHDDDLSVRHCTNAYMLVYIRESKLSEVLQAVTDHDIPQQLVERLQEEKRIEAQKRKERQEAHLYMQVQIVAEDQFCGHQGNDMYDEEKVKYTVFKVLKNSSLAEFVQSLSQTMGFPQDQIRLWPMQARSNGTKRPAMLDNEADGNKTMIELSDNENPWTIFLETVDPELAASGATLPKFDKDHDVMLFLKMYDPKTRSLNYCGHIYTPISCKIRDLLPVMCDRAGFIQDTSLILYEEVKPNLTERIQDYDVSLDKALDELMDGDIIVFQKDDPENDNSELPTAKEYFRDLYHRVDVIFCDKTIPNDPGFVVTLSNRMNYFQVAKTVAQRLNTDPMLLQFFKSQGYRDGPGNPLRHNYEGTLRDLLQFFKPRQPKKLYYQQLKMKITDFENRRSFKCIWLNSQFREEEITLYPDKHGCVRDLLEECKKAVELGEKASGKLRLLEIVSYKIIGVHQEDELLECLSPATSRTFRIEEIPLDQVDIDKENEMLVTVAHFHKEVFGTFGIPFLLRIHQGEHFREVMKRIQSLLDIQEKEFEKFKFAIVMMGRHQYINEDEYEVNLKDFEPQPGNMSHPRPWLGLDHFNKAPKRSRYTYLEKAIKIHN
How it was run: as §1

USP8 = biological target: T5, USP8 (UniProt P40818)
T5 sequence (whole entry): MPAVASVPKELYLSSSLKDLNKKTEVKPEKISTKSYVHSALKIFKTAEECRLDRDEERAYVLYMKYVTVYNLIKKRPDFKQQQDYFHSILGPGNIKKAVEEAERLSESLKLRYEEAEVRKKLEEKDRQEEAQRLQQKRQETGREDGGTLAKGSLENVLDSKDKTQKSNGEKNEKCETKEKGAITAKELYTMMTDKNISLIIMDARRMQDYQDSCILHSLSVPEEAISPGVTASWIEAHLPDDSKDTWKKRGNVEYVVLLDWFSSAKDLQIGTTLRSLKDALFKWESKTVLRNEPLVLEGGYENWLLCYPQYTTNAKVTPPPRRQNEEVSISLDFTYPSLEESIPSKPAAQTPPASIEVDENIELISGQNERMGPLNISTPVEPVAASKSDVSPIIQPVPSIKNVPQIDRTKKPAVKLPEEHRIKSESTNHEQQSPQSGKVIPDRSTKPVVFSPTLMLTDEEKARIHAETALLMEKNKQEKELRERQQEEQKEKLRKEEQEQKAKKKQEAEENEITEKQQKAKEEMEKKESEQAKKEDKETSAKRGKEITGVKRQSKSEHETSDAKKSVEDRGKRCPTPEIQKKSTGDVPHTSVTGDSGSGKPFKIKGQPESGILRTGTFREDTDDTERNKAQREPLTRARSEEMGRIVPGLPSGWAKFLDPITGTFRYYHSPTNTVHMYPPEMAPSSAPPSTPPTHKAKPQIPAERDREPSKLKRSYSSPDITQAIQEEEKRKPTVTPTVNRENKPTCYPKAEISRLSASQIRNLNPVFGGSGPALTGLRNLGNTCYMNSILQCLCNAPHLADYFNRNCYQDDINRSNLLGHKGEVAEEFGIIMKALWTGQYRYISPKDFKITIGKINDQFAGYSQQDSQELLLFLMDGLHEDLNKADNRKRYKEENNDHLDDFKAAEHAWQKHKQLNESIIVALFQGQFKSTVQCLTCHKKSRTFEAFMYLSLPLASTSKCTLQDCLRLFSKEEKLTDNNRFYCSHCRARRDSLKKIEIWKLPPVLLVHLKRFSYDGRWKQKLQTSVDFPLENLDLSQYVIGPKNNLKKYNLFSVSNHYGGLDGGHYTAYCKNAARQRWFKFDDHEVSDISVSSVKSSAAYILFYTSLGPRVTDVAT
How it was run: as §1

Measured: log2 ratio of Biotin-Ahx-Ub-VS probe labelling

O=C(CCl)NCCc1ccc(F)cc1
inactive: USP42 0.0996 | USP46 0.235 | USP47 -0.0571 | USP48 -0.229 | USP5 0.066 | USP54 0.699 | USP7 -0.0342 | USP8 -0.0379
